# In PubChem BioAssay:
# The source made the active and inactive calls. Rule as the data show it, unless noted: active = inhibition above about 80%; inactive = the rest.
# Assays:
# [1] = growth inhibition, single agent or in combination, cell-based, chromothripsis tumors, cisplatin or BGB combos (AID 1671449); conditions: LFS_MB_P medulloblastoma cells;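 also: cells exposed for 96 hours; 0% = vehicle DMSO and 100% = killing by high DMSO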
# [2] = growth inhibition, single agent and combos, cell-based, chromothripsis tumors, cisplatin or BGB combos (AID 1671450); conditions: HDN33 neuroblastoma cells, stronger effect = higher value;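 also: cells exposed to compound for four days; 0% = vehicle DMSO and 100% = cell killing by high DMSO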
# [3] = growth inhibition, single agents and combos, ICB984, cell-based, cisplatin or BGB combos, synergistic combos for chromothripsis tumors (AID 1671451; call rule not given here;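 also: cells exposed for 96 hours before readout; 0% = vehicle DMSO and 100% = killing by high DMSO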); conditions: ICB984 medulloblastoma cells, drug combinations, stronger effect = higher value
# [4] = growth inhibition, single agents and combos, LFS_MB_1R, cell-based, cisplatin or BGB combos, synergistic combos for chromothripsis tumors (AID 1671452); conditions: LFS_MB_1R medulloblastoma cells, stronger effect = higher value;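 also: cells exposed for 96 hours before readout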
# [5] = growth inhibition, single agents and combos, HTB85, cell-based, BGB or cisplatin IC20 combos, synergistic combos for chromothripsis tumors (AID 1671453); conditions: HTB85 osteosarcoma cells, drug combinations, stronger effect = higher value;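 also: cells exposed for 96 hours before readout; 0% = vehicle DMSO and 100% = high DMSO killing control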
# [6] = growth inhibition, single agents and combos, CRL2098, cell-based, BGB or cisplatin IC20 combos, synergistic combos for chromothripsis tumors (AID 1671454); conditions: CRL2098 osteosarcoma cells, drug combinations, stronger effect = higher value;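 also: cells exposed for 96 h before readout; 0% = vehicle DMSO and 100% = killing by high DMSO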
# [7] = growth inhibition, single agents and combos, HD-MB03, cell-based, BGB or cisplatin IC20 combos, synergistic combos for chromothripsis tumors (AID 1671455; in the data active = inhibition above about 83%;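 also: 0% = vehicle DMSO and 100% = high DMSO as cytotoxic control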); conditions: HD-MB03 medulloblastoma cells, stronger effect = higher value
# [8] = growth inhibition, single agents and combos, UWB1.289, cell-based, BGB or cisplatin combos, synergistic combos for chromothripsis tumors (AID 1671456); conditions: UWB1.289 ovarian carcinoma cells, stronger effect = higher value;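 also: cells exposed to compound for four days; 0% = vehicle DMSO and 100% = killing by high DMSO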
# [9] = growth inhibition, single agents and combos, LFS_MB_2R, cell-based, cisplatin combos, synergistic combos for chromothripsis tumors (AID 1671457); conditions: LFS_MB_2R medulloblastoma cells, stronger effect = higher value;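 also: cells exposed to compound for four days before readout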
# [10] = growth inhibition, MDA-MB-436, cell-based, BGB or cisplatin combos, synergistic combos for chromothripsis tumors (AID 1671458; call rule not given here;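 also: cells exposed for 96 hours; 0% = vehicle DMSO and 100% = killing by high DMSO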); conditions: MDA-MB-436 breast carcinoma growth inhibition, drug combinations, stronger effect = higher value
# [11] = UWB1.289_BRCA1 ovarian cancer growth, cell-based, BGB or cisplatin combinations (AID 1671459); conditions: UWB1.289 BRCA1 ovarian carcinoma, drug combinations, stronger effect = higher value
# [12] = drug combination toxicity in non-malignant astrocytes – cell-based, BGB or cisplatin IC20 combos, cytotoxicity control for chromothriptic childhood tumor combination screen (AID 1671460); conditions: Human astrocytes, viability inhibition, drug combinations, at 0.5 µM, stronger effect = higher value;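 also: cells exposed to compounds for 96 hours before viability readout; 0% = vehicle and 100% = killing control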
# [13] = BT084 cell growth, single and combined drugs, ICGC_MB145, cisplatin and BGB IC40 combos (AID 1671461); conditions: BT084 medulloblastoma cells, drug combinations, stronger effect = higher value;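 also: cells exposed to drugs for 96 hours; 0% = vehicle DMSO and 100% = high DMSO full killing control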
# [14] = RCMB18 cell growth, single agent and combined, cisplatin and BGB IC40 combos (AID 1671462); conditions: RCMB18 medulloblastoma cells, stronger effect = higher value;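 also: cells exposed to compound for four days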
# [15] = CRL1545 cell growth, single agent and combined, cisplatin and BGB IC20 combos (AID 1671464); conditions: CRL1545 osteosarcoma cells, stronger effect = higher value;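 also: cells exposed to compound for 96 hours before readout; 0% = vehicle DMSO and 100% = high DMSO killing control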
# [16] = at 0.5 µM, stronger effect = higher value
# [17] = measured here: combination with BGB IC20, at 0.005 µM
# [18] = measured here: combination with BGB IC40, at 0.005 µM
# [19] = measured here: combination with BGB IC40, at 0.05 µM
# [20] = measured here: combination with cisplatin, at 0.5 µM, stronger effect = higher value
# [21] = measured here: combination with cisplatin, at 5 µM, stronger effect = higher value
# [22] = measured here: with BGB IC20 combination, at 0.5 µM
# [23] = measured here: with cisplatin IC20 combination, at 0.5 µM
# [24] = measured here: 5 uM single agent, at 5 µM
# [25] = measured here: combination with cisplatin, at 0.5 µM
# [26] = measured here: combination with cisplatin, at 5 µM
# [27] = measured here: with BGB IC20, at 0.5 µM
# [28] = measured here: with BGB IC20, at 5 µM
# [29] = measured here: with cisplatin IC20, at 0.5 µM
# [30] = measured here: with cisplatin IC20, at 5 µM
smiles,measurement,setting,value
C=C1CCC(O)CC1=CC=C1CCCC2(C)C1CCC2C(C)C=CC(C)C(C)C (stereo not drawn),inhibition,[1]; [16],-12.3% (inactive)
same,inhibition,[1]; [17],-24.6%
same,inhibition,[1]; [18],-11.2%
same,inhibition,[1]; [19],-19.6%
same,inhibition,[1]; [20],-17.3%
same,inhibition,[1]; [21],-80.9%
same,inhibition,"[2]; BGB combo, at 5 µM",-2.75%
same,inhibition,[2]; at 0.5 µM,5.6% (inactive)
same,inhibition,"[2]; cisplatin combo, at 5 µM",6.61%
same,inhibition,[2]; [22],7.28%
same,inhibition,[2]; [23],3.61%
same,inhibition,"[2]; single agent, at 5 µM",5.11%
same,inhibition,"[3]; BGB IC20 combo, at 0.005 µM",-16.8%
same,inhibition,"[3]; BGB IC40 combo, at 0.005 µM",-28.1%
same,inhibition,"[3]; BGB IC40 combo, at 0.05 µM",22.2%
same,inhibition,[3]; at 0.5 µM,-8.49% (inactive)
same,inhibition,"[3]; cisplatin combo, at 0.05 µM",22.2%
same,inhibition,"[3]; cisplatin combo, at 0.5 µM",-55.6%
same,inhibition,"[3]; cisplatin combo, at 5 µM",-22.2%
same,inhibition,[3]; [24],-22.8%
same,inhibition,[4]; at 0.5 µM,14.3% (inactive)
same,inhibition,[4]; [19],15.9%
same,inhibition,[4]; [25],28.4%
same,inhibition,[4]; [26],4%
same,inhibition,[5]; at 0.5 µM,-12.4% (inactive)
same,inhibition,[5]; [27],-26.3%
same,inhibition,[5]; [28],9.36%
same,inhibition,[5]; [29],-19%
same,inhibition,[5]; [30],1.54%
same,inhibition,"[5]; single agent, at 5 µM",12%
same,inhibition,[6]; at 0.5 µM,-3.6% (inactive)
same,inhibition,"[6]; measured here: combination with BGB at IC20, at 0.5 µM",-1.76%
same,inhibition,"[6]; measured here: combination with cisplatin at IC20, at 0.5 µM",19.2%
same,inhibition,[7]; at 0.5 µM,-7.66% (inactive)
same,inhibition,"[7]; measured here: combo with BGB at IC20, at 0.5 µM",-6.27%
same,inhibition,"[7]; measured here: combo with cisplatin at IC20, at 0.5 µM",-11.7%
same,inhibition,[8]; at 0.5 µM,-2.68% (inactive)
same,inhibition,"[8]; measured here: inhibition with BGB combination, at 0.05 µM",-16.7%
same,inhibition,"[8]; measured here: inhibition with cisplatin combination, at 0.05 µM",-7.51%
same,inhibition,[9]; at 0.5 µM,-22.6% (inactive)
same,inhibition,[9]; [25],-24.1%
same,inhibition,[9]; [26],-14.6%
same,inhibition,[10]; at 0.5 µM,-12.5% (inactive)
same,inhibition,"[10]; measured here: BGB combination, at 0.5 µM",-17.5%
same,inhibition,"[10]; measured here: BGB combination, at 5 µM",-14.8%
same,inhibition,"[10]; measured here: cisplatin combination, at 0.5 µM",-15.7%
same,inhibition,"[10]; measured here: cisplatin combination, at 5 µM",-13.9%
same,inhibition,"[11]; BGB combination, concentration series, at 5 µM",18.4%
same,inhibition,[11]; at 0.5 µM,-4.82% (inactive)
same,inhibition,"[11]; cisplatin combination, concentration series, at 5 µM",27.5%
same,inhibition,[12],2.39% (inactive)
same,inhibition,[12]; measured here: combo with BGB IC20,0.485%
same,inhibition,[12]; measured here: combo with cisplatin IC20,-12%
same,inhibition,[13]; at 0.5 µM,-17.5% (inactive)
same,inhibition,"[13]; cisplatin combination, at 0.5 µM",-35.1%
same,inhibition,"[13]; cisplatin combination, at 5 µM",-77.9%
same,inhibition,"[13]; measured here: BGB IC40 combination 0.05 uM, at 0.05 µM",22.6%
same,inhibition,"[13]; single agent, at 5 µM",-13.5%
same,inhibition,[14]; at 0.5 µM,-6.63% (inactive)
same,inhibition,"[14]; cisplatin combo, at 5 µM",-19.4%
same,inhibition,"[14]; measured here: BGB IC40 combination, at 0.05 µM",-24%
same,inhibition,[14]; [25],-21.7%
same,inhibition,"[14]; single agent, at 5 µM",-13.3%
same,inhibition,[15]; at 0.5 µM,-21.7% (inactive)
same,inhibition,[15]; [22],16.4%
same,inhibition,[15]; [23],-40.8%
same,inhibition,"[15]; single agent, at 0.05 µM",37.2%
same,inhibition,"[15]; single agent, at 5 µM",10.9%
CCC(Sc1nnc2c3ccccc3n(CC)c2n1)C(=O)Nc1ccccc1OC (stereo not drawn),inhibition,[1]; [16],-17.9% (inactive)
same,inhibition,[1]; [17],-26%
same,inhibition,[1]; [18],87.7%
same,inhibition,[1]; [19],-14.4%
same,inhibition,[1]; [20],-20.5%
same,inhibition,[1]; [21],-38.2%
same,inhibition,"[2]; BGB combo, at 5 µM",-25%
same,inhibition,[2]; at 0.5 µM,-10.1% (inactive)
same,inhibition,"[2]; cisplatin combo, at 5 µM",7.7%
same,inhibition,[2]; [22],-15.6%
same,inhibition,[2]; [23],-11.8%
same,inhibition,"[2]; single agent, at 5 µM",1.35%
same,inhibition,"[3]; BGB IC20 combo, at 0.005 µM",-20.7%
same,inhibition,"[3]; BGB IC40 combo, at 0.005 µM",-12.8%
same,inhibition,"[3]; BGB IC40 combo, at 0.05 µM",-32.4%
same,inhibition,[3]; at 0.5 µM,-26.1% (inactive)
same,inhibition,"[3]; cisplatin combo, at 0.05 µM",-39.2%
same,inhibition,"[3]; cisplatin combo, at 0.5 µM",-34.7%
same,inhibition,"[3]; cisplatin combo, at 5 µM",-6.65%
same,inhibition,[3]; [24],-26%
same,inhibition,[4]; at 0.5 µM,-22.8% (inactive)
same,inhibition,[4]; [19],-32%
same,inhibition,[4]; [25],-18.6%
same,inhibition,[4]; [26],-34.1%
same,inhibition,[5]; at 0.5 µM,0.76% (inactive)
same,inhibition,[5]; [27],6.64%
same,inhibition,[5]; [28],-8.08%
same,inhibition,[5]; [29],-8.64%
same,inhibition,[5]; [30],-18%
same,inhibition,"[5]; single agent, at 5 µM",3.91%
